Measured values as given in PubChem BioAssay (NCATS).
Results filed as inconclusive are left out. Where a call stands in place of a potency, no number is given. The source made the active and inactive calls. Calls come from the whole dose curve; as a rule, active = well fitted inhibition curve with a large enough effect; inconclusive = small, poorly fitted or top-dose-only effect; inactive = flat fitted curve, though single readings scatter.

Columns and labels:
Test in all cases: qHTS profiling for inhibitors of Plasmodium falciparum proliferation (AID 504749); note: nearly all actives have a fitted effect of over 60% in size
Conditions in all cases: P. falciparum in erythrocytes, SYBR Green DNA, 72 h; series mostly up to 28.7 µM
AS120 = tested on: AS120
In short: (§1)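 Quantitative HTS: compounds pinned into medium, infected erythrocytes added (0.3% parasitemia, 2.5% hematocrit), 72 h culture at 37 C under 5% CO2. Saponin/Triton lysis with SYBR Green I, overnight RT, then fluorescence read.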

ATS95 = tested on: ATS95
In short: as §1

CP191 = tested on: CP191
In short: as §1

CP237 = tested on: CP237
In short: as §1

CP247 = tested on: CP247
In short: as §1

CP265 = tested on: CP265
In short: as §1

CP266 = tested on: CP266
In short: as §1

CP268 = tested on: CP268
In short: as §1

CP269 = tested on: CP269
In short: as §1

CP305 = tested on: CP305
In short: as §1

CP325 = tested on: CP325
In short: as §1

DIV30 = tested on: DIV30
In short: as §1

ECU = tested on: ECU
In short: as §1

HB3 = tested on: HB3
In short: as §1

P94_40 = tested on: P94_40
In short: as §1

PAD = tested on: PAD
In short: as §1

PC26 = tested on: PC26
In short: as §1

PC49 = tested on: PC49
In short: as §1

SC27B = tested on: SC27B
In short: as §1

TAB113 = tested on: TAB113
In short: as §1
Potency is the fitted concentration of half-maximal effect.

| Compound | Potency (AS120) | Potency (ATS95) | Potency (CP191) | Potency (CP237) | Potency (CP247) | Potency (CP265) | Potency (CP266) | Potency (CP268) | Potency (CP269) | Potency (CP305) | Potency (CP325) | Potency (DIV30) | Potency (ECU) | Potency (HB3) | Potency (P94_40) | Potency (PAD) | Potency (PC26) | Potency (PC49) | Potency (SC27B) | Potency (TAB113) |
| --- | --- | --- | --- | --- | --- | --- | --- | --- | --- | --- | --- | --- | --- | --- | --- | --- | --- | --- | --- | --- |
| N[C@@H](Cc1ccccc1)C(=O)O | inactive | inactive | inactive | inactive | inactive | inactive | inactive | inactive | inactive | inactive | inactive | inactive | inactive | inactive | inactive | inactive | inactive | inactive | inactive | inactive |
| O=C(O)[C@@H](S)[C@H](S)C(=O)O | 5.62 µM (active) | 6.31 µM (active) | 8.91 µM (active) | 7.08 µM (active) | 7.94 µM (active) | 8.91 µM (active) | 9.53 µM (active) | 13.5 µM (active) | 6.75 µM (active) | 7.57 µM (active) | 9.53 µM (active) | 6.75 µM (active) | 11.2 µM (active) | 10 µM (active) | 4.47 µM (active) | 8.91 µM (active) | 8.49 µM (active) | 11.2 µM (active) | 11.2 µM (active) | 11.2 µM (active) |
